# PME-1 primary – blocks human protein phosphatase methylesterase 1; recombinant PME-1, FP-Rh probe fluorescence polarization; 0.53% of 320,000 active; inhibition, % at 5.9 µM; Q9Y570;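 active = inhibition above the campaign mean of all compounds plus 3 SD, cut at about 26% in these data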;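 also: competitive labeling of PME-1 active site by serine hydrolase directed probe; inhibitors block probe labeling so polarization falls and inhibition rises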
# Target sequence (Q9Y570 whole entry, looked up): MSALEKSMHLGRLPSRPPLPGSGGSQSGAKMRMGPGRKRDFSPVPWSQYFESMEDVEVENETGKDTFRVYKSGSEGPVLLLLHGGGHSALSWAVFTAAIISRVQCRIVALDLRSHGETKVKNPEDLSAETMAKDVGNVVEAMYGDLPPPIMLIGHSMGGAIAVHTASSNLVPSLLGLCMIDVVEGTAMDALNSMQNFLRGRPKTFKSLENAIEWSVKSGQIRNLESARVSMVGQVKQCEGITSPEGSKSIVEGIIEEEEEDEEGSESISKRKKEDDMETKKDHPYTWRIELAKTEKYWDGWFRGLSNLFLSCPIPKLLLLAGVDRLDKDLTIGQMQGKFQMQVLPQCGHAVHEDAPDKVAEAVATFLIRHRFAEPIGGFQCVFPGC
# Fam108B inh – Fam108B inhibition, counter-screen for RBBP9 inhibitors | recombinant Fam108B, FP-Rh probe fluorescence polarization | inhibition, % at 9.51 µM | 0.33% of 300,000 active;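 active = inhibition above the screen mean inhibition plus 3 SD, computed separately per campaign, cut at about 18% in these data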;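 also: inhibitors lower polarization as less probe binds the enzyme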
# PAFAH1B2 FP inh – blocks human PAF acetylhydrolase 1b catalytic subunit 2 | recombinant PAFAH1B2, FP-rhodamine activity probe, fluorescence polarization | inhibition, % at 3.39 µM | 1.2% of 340,000 active | AID 492953 | P68402;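 active = inhibition above the mean of all tested compounds plus 3 SD, cut at about 24% in these data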
# PAFAH2 inh – inhibitors of human PAFAH2; recombinant PAFAH2, FP-rhodamine activity probe, fluorescence polarization; inhibition, % at 3.39 µM; 0.99% of 340,000 active; AID 492956;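 active = inhibition above the mean over all tested compounds plus 3 SD, cut at about 30% in these data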;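 also: inhibitors block probe labeling of enzyme so polarization drops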
# pPAFAH inh – inhibitors of human plasma PAF acetylhydrolase (pPAFAH); Q13093; recombinant pPAFAH, FP-rhodamine probe fluorescence polarization; inhibition, % at 3.39 µM; 1.5% of 330,000 active; AID 463082;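 active = inhibition above the mean inhibition across the screen plus 3 SD, cut at about 25% in these data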;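 also: inhibitors block binding of the rhodamine activity-based probe so polarization drops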
# PAFAH1B3 FP inh – blocks human PAF acetylhydrolase 1B catalytic subunit 3; inhibition, % at 3.39 µM; Q15102; recombinant PAFAH1B3, FP-rhodamine probe, fluorescence polarization; 0.28% of 340,000 active;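 active = inhibition above the screen-wide average of all tested compounds plus 3 SD, cut at about 25% in these data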
# Target sequence (Q15102 whole entry, looked up): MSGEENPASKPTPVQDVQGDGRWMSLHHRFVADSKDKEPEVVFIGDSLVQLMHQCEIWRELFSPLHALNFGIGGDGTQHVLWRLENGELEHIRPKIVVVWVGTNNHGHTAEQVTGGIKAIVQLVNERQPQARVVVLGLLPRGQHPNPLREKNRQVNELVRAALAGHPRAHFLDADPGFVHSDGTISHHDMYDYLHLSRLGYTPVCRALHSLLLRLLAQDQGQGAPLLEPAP
# A number is an active result; n = inactive; x = not tested or not shown. Most compounds without a hit are left out; they make up all but 2.8% or so of the library.
SMILES,PME-1 primary,Fam108B inh,PAFAH1B2 FP inh,PAFAH2 inh,pPAFAH inh,PAFAH1B3 FP inh
C=CC[C@H](CC(=O)N(CCO)Cc1ccccc1)C(=O)N[C@@H](C)COC(=O)[C@@H](CC=C)Cc1ccc(F)cc1,x,x,26.2,n,n,n
Cc1cc(/C=C2\SC(=S)NC2=O)c(C)n1C1CC1,n,n,n,n,32,n
O=[N+]([O-])c1cccc(C2Nc3cccc4cccc(c34)N2)c1,n,20.6,n,n,n,n
O=C(O)/C=C/c1cn(-c2ccccc2)nc1-c1ccc(-c2ccc([N+](=O)[O-])cc2)o1,27,n,n,n,n,n
CCCn1c(CCC(=O)O)ccc1-c1ccc(OC)cc1,n,n,n,n,n,n
O=C(O)C1CCC(C(=O)O)SS1 (centres undefined),x,x,n,n,x,n
CCC(Cc1ccccc1)NS(=O)(=O)c1csc(C(N)=O)c1 (centres undefined),n,n,n,n,n,n
O=C1C(CCCNC(=S)NCc2ccccc2)NC(=S)N1Cc1ccccc1 (centres undefined),n,n,25,n,n,n
COc1cccc(OC)c1C(=O)OCC(=O)NCCCc1ccccc1,n,n,n,n,n,n
O=C(Nc1ccc(C(=O)N2CCCC2)cc1)C1CCCCC1,x,x,n,n,x,n
N#C/C(=C\c1ccc(O)c(O)c1)C(=O)NCCCc1ccccc1,n,n,38,n,27,n
COc1cc2c(cc1OC)CN(CC(=O)Nc1ccc(F)cc1)C(C(=O)O)C2 (centres undefined),n,n,n,n,n,n
CC1C/C(=N\NC(=O)c2ccc([N+](=O)[O-])cc2)CC(C)(C)C1 (centres undefined),n,n,n,n,n,n
S=c1[nH]nc(-c2n[nH]c3c2CCC3)n1/N=C/C=C/c1ccco1,n,n,x,x,n,x
CCC(C(=O)N1CCC(N2CCCCC2)CC1)n1nc(C)c2sc3ccccc3c2c1=O (centres undefined),n,n,n,n,n,n
CCC1=NNc2cccc3c(OC)ccc1c23,n,n,x,x,48.4,x
Cc1[nH]n(-c2ccccc2)c(=O)c1N=Nc1ccc2c(c1)OCCO2,n,n,n,n,n,n
CN(C(=O)c1ccccc1F)C(c1ccccc1)c1ccccc1,n,n,n,n,n,n
Cn1nnnc1Sc1ncnc2scc(-c3cc4ccccc4o3)c12,n,x,n,n,n,n
CCOC(=O)c1sc(NC(=O)CCN2C(=O)C3CCCCC3C2=O)cc1C (centres undefined),n,x,n,n,n,n
S=c1[nH]c(-c2ccccc2)cn1/N=C/c1ccccc1Br,n,n,n,n,n,n
Cc1cc(=O)oc2cc(OCC(=O)OCC(=O)N(C)C3CCS(=O)(=O)C3)ccc12 (centres undefined),n,n,n,n,n,n
CSCCC(NC(=O)COc1ccccc1)C(=O)N1CCN(c2ccccc2Cl)CC1 (centres undefined),n,n,n,n,n,n
CC(NC(=O)CN(C)S(=O)(=O)c1cccc2nsnc12)c1ccccc1 (centres undefined),n,n,31,n,n,n
Cc1cccc(/C(N)=N/OC(=O)c2ccc(F)cc2)c1,n,n,n,n,n,n
SMILES,PME-1 primary,Fam108B inh,PAFAH1B2 FP inh,PAFAH2 inh,pPAFAH inh,PAFAH1B3 FP inh
CCc1ccc2[nH]c3nc(N/N=C/c4ccc(O)cc4O)nnc3c2c1,n,n,n,n,28.5,26.1
COC(=O)/C=C1\S/C(=N/NC(=O)c2ccccc2)NC1=O,n,n,n,n,n,n
Cc1sc2ncnc(OCC(=O)N3CCN(S(=O)(=O)c4ccc(Cl)cc4)CC3)c2c1C,40,n,n,n,n,n
Cc1cccnc1Nc1nc(-c2ccc(O)c(O)c2)cs1,36,n,n,n,n,n
CCOC(=O)c1c(C)[nH]c(O)c1C=Nc1ccc(C(F)(F)F)cc1,n,n,n,n,n,31.3
c1ccc(CNc2nc(CN3CCOCC3)nc3scc(-c4ccccc4)c23)cc1,n,n,n,n,34,n
CC1CC(C)CN(S(=O)(=O)c2ccc(C(=O)NNC(=O)c3ccccc3F)cc2)C1 (centres undefined),x,x,26.1,n,n,n
CCN(CC)c1ccc(S(=O)(=O)N2CCOCC2)cc1NC(=O)CN1CCN(Cc2ccccc2)CC1,59,n,n,n,n,n
CC1(O)C(=O)C=C2C=C(c3ccc(C#N)cc3)OC=C2C1=O (centres undefined),n,n,x,x,56.5,x
CN(C)C(=O)CSc1ccccc1C(=O)OCC(=O)NC1CC1,n,x,n,n,n,n
CC(=O)[C@@]1(O)C(C)CC2C3C=C(C)C4=Cc5c(cnn5-c5ccccc5)C[C@]4(C)C3C(O)C[C@@]21C (some centres undefined),n,n,n,n,n,n
CCC1CCC/C1=N\NC(=O)c1cc(C)[nH]n1 (centres undefined),n,n,n,n,34.3,n
CC(O)c1nc2ccccc2n1CCCc1ccccc1 (centres undefined),n,n,n,n,34,n
C[C@@H]1CN([C@H](C)CO)C(=O)c2cccc(NC(=O)NC3CCCCC3)c2O[C@@H]1CN(C)C(=O)Nc1ccc(C(F)(F)F)cc1,x,x,64,n,n,n
O=C(CC1CCCC1)Nc1cc(C(F)(F)F)ccc1-n1cncn1,n,x,n,n,n,n
CC(=O)c1ccc(N2CCN(C(=O)/C=C/c3ccc(S(=O)(=O)N4CCOCC4)cc3)CC2)cc1,n,n,n,n,32,n
CCC(=O)Nc1nc(C)c(-c2csc(Nc3ccccn3)n2)s1,n,n,n,n,26,n
COc1cccc(NC(=O)Nc2cc(C(=O)O)ccc2N2CC3CC(C2)c2cccc(=O)n2C3)c1 (centres undefined),n,n,n,n,34,n
CCOC(=O)c1c(NC(C)=O)sc2c1CCN(Cc1ccccc1)C2,n,n,n,n,n,n
COc1ccc(C(=O)ON=C2CCN(c3ccc([N+](=O)[O-])cc3)CC2)cc1,n,n,n,88.8,n,n
COc1cc(C(=O)O/N=C2/C=C(C)C(=O)C=C2C)cc(OC)c1OC,n,n,n,n,n,n
COc1ccccc1C(=O)NC(=S)Nc1cccc2cc(O)ccc12,31,n,n,n,n,n
Cc1ccc(NC(=O)CN2CCCN(S(=O)(=O)c3ccc(Br)s3)CC2)cc1,n,n,n,n,n,n
COc1ccc(-c2ccc(S(=O)(=O)N3CCCC3)cc2)cc1,n,n,n,n,26,n
CC(Sc1n[nH]c(N)n1)C(=O)C12CC3CC(CC(C3)C1)C2 (centres undefined),n,n,27.1,n,n,n
SMILES,PME-1 primary,Fam108B inh,PAFAH1B2 FP inh,PAFAH2 inh,pPAFAH inh,PAFAH1B3 FP inh
COc1ccc(-c2cc(=O)c3c(O)cc(O)cc3o2)cc1,n,n,n,n,n,n
Cn1c(NNC(=O)C2CCCCC2)cc(=O)n(C)c1=O,n,n,n,n,n,n
O=C(NNC(=O)c1ccccc1O)c1cc2ccccc2o1,n,n,n,n,26.0,n
CC(C(=O)NCc1cccs1)N1C(=O)c2ccccc2C1=O (centres undefined),n,n,n,n,n,n
CNC(=O)c1nn(C)c(=O)[nH]c1=O,x,x,n,n,x,n
C=C1C(=O)c2sccc2C(c2ccc(OC)c(OC)c2)C1COC(C)=O (centres undefined),x,x,n,n,x,n

# Bioassay records from PubChem.
